GIRK2 act = GIRK2 channel activators by thallium flux; P48051; HEK293 GIRK2/NPY4 cells, thallium flux fluorescence; activation (% efficacy), % for hits at 37.5 µM; 34,000 tested, under 10 active;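 active means primary screen hit, no activity in plain HEK293 cells, and in GIRK2-only cells above 5% efficacy rising with concentration; inactive means the rest, including fluorescent compounds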;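 further: efficacy is normalized control-subtracted fluorescence 15 s after thallium addition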
Target sequence (P48051 whole entry, looked up): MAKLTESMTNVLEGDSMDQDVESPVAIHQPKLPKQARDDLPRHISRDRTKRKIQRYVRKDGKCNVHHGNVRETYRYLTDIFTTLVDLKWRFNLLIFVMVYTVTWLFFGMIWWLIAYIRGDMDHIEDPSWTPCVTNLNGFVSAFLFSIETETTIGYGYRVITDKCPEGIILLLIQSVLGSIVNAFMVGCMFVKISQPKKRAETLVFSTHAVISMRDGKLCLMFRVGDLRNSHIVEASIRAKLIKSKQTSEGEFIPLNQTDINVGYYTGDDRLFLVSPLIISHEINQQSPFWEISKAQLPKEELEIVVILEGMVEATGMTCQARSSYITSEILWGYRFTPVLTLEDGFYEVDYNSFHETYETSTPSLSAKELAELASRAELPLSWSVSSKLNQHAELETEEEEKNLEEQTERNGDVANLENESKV
AMPAR-TARP mod = modulators of AMPA receptor GluA2-stargazin complexes; AID 1259245; HEK293 GluA2+stargazin, membrane potential dye (FDSS), glutamate EC50; hits were called plate by plate, in both directions; calls only at 30 µM; actives 3.5% (n = 40,000);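 active means any of four per-well response measures lying three or more SD from its plate-wide compound average, in either direction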
Each line names hits and unclear results; the compound was inactive in the other large screens; ! = not confirmed by another sample. Only a selection was taken, and hits are over-represented in it overall.

COc1ccc(C(CNC(=O)c2cc(OC)cc(OC)c2)N2CCOCC2)cc1 (centres undefined)	none (no result: GIRK2 act)
COc1ccc(-c2ccc(N3CCC(C(=O)N4CCN(C)CC4)CC3)nn2)cc1	none
CCCN1C(=O)NC2(CCN(C(=O)Nc3cccc(C(F)(F)F)c3)CC2)C1=O	none
CCOC(=O)C1=C(C)NC(=O)NC1c1cccc2ccccc12 (centres undefined)	none (no result: GIRK2 act)
O=C(/C=C/c1cccs1)NCC1CCN(C(=O)c2cc3ccccc3o2)CC1	AMPAR-TARP mod active
O=C(NCCN1CCC(c2cccs2)CC1)C(=O)Nc1cccc(N2CCCC2=O)c1	none
CCOC(=O)c1c(SCC(=O)Nc2ccc3c(c2)OCCO3)nc(=O)[nH]c1C	none
CC(C)(C)n1ncc2c(=O)n(NC(=O)c3cc(Br)ccc3Cl)cnc21	AMPAR-TARP mod active
COC(=O)C1CCN(C(=O)c2c(C(F)(F)F)nn(C3CCCC3)c2C)CC1	none
COc1ccc(NC(=O)Cn2cc(-c3ccccc3)c(N3CCOCC3)n2)c(OC)c1	none
CCOC(=O)c1ccc2c(c1)sc(=NC(=O)c1ccn(CC)n1)n2CCSC	none (no result: AMPAR-TARP mod)
CCCc1c(C(=O)NC2CCCC2)nnn1-c1ccc(Cl)cc1	AMPAR-TARP mod active
Cc1c(C)n2c3c(=O)n(CC(N)=O)c(=O)n(C)c3nc2n1C(C)C	none
CCS(=O)(=O)N1CCCc2cc(NC(=O)Nc3ccc(OC)cc3)ccc21	none
COc1ccc(C(=O)Nc2nnc(-c3ccncc3)o2)cc1OC	AMPAR-TARP mod active (no result: GIRK2 act)
Cc1ccc(C)c(N2C(=O)N(Cc3ccc(Br)cc3F)C3CS(=O)(=O)CC32)c1 (centres undefined)	none (no result: GIRK2 act)
COc1ccc(CC(=O)Nc2cc(C3CC3)nn2-c2nc(C(C)C)cc(=O)[nH]2)cc1OC	none
COc1ccc([N+](=O)[O-])cc1NC(=O)c1ccccc1NS(=O)(=O)c1ccccc1	none
CC(C)N(C)S(=O)(=O)c1ccc(C(=O)Nc2nc(-c3ccncc3)cs2)cc1	AMPAR-TARP mod active
COc1ccc(/C=C2\Oc3c4c(cc(C)c3C2=O)OCN(C2CC2)C4)cc1OC	none
CC(C)N1CCc2c(sc(NC(=O)c3ccc([N+](=O)[O-])cc3)c2-c2nc3ccccc3s2)C1	AMPAR-TARP mod active (no result: GIRK2 act)
COc1ccc2nc(N(CCN3CCOCC3)C(=O)c3ccc(Br)s3)sc2c1	AMPAR-TARP mod active (no result: GIRK2 act)
COc1ccc(C(=O)Nc2cc3c4c(c2)CCC(=O)N4CCC3)cc1	none
COc1cccc(-c2nnc3ccc(OCCNC(=O)NC4CCCCC4)nn23)c1	AMPAR-TARP mod active
CC(=O)N1CCc2c(sc(NC(=O)c3ccn(C)n3)c2-c2nc3ccccc3s2)C1	none (no result: GIRK2 act)
COc1ccc(C(=O)C2C(=O)N(c3ccccc3)N=C2C)cc1OC (centres undefined)	none
CCn1nccc1C(=O)Nc1sc2c(c1C(N)=O)CCN(C(C)=O)C2	none
CCOc1ccccc1C(=O)NNC(=O)c1ccc(=O)n(Cc2ccccc2)c1	none
CCn1nc(C(=O)Nc2nnc(-c3ccc(OC)cc3)o2)cc1C	none (no result: AMPAR-TARP mod)
CCOc1cccc2sc(N(Cc3ccncc3)C(=O)c3ccc(S(=O)(=O)N(C)C)cc3)nc12	none (no result: AMPAR-TARP mod)
Cc1ccc(CSc2nc(CC(=O)NCCC3=CCCCC3)cs2)cc1	AMPAR-TARP mod active
O=C(CSCc1ccccc1)Nc1nc2c(s1)COc1ccccc1-2	none
Cc1cc(C)n(CC(=O)Nc2ccccc2F)c(=O)c1-c1nc(-c2ccc(Cl)cc2)no1	none
CCn1c(C2CC(=O)N(Cc3ccccc3)C2)nc2ccccc21 (centres undefined)	none (no result: GIRK2 act)
COc1ccc(N2CC(C)Cn3c2nc2c3c(=O)n(C/C=C/c3ccccc3)c(=O)n2C)cc1 (centres undefined)	none (no result: GIRK2 act)
CCOc1ccc(NC(=O)CCCOc2ccc(C(C)(C)C)cc2)cc1	none (no result: GIRK2 act)
Cc1ccc(OCC(=O)Nc2ccc3c(c2)N(CCC(C)C)C(=O)C(C)(C)CO3)cc1	AMPAR-TARP mod active (no result: GIRK2 act)
C=CCn1c(SCC(=O)NCc2ccco2)nc2scc(-c3ccccc3Cl)c2c1=O	AMPAR-TARP mod active
COc1ccc(Cl)cc1S(=O)(=O)NCC1CCN(C(=O)Nc2ccc(F)cc2)CC1	AMPAR-TARP mod active
CC(=O)Nc1ccc(S(=O)(=O)NCC2CCN(Cc3ccco3)CC2)cc1	none
CSc1ccc(NC(=O)C2CC2)nn1	none
CC(=O)N1CCc2c(sc(NC(=O)c3cc(C)no3)c2C(N)=O)C1	AMPAR-TARP mod active
O=C(NCC1(O)CCCC1)Nc1cccs1	none
Cc1ccccc1-c1ccc(N2CCC(C(=O)NCc3ccco3)CC2)nn1	AMPAR-TARP mod active
O=C(NCC1CCCO1)C(=O)Nc1cccc(N2CCCCC2=O)c1 (centres undefined)	none
O=C(Nc1cccnc1)C1CCN(c2ccc(-c3ccc(Cl)cc3)nn2)CC1	AMPAR-TARP mod active
O=C(NCCOc1cccc(C(F)(F)F)c1)c1ccc([N+](=O)[O-])cc1	AMPAR-TARP mod active
Cc1ccc(N2CCN(S(=O)(=O)c3ccc(Cl)c(Cl)c3)CC2)c(C)c1	none (no result: GIRK2 act)
CC(=O)Nc1cccc(NC(=O)C(=O)NCCCN(C)C)c1	AMPAR-TARP mod active (no result: GIRK2 act)
CCOC(=O)c1ccc(NC(=O)C2CCCN2S(C)(=O)=O)cc1 (centres undefined)	none
Cc1cc(=O)oc2cc(OCC3CCNCC3)ccc12	AMPAR-TARP mod active
O=C(c1ccc([N+](=O)[O-])o1)N(CCN1CCOCC1)c1nc2c(F)cccc2s1	AMPAR-TARP mod active
COc1ccccc1CNC(=O)CC1CCCCN1S(=O)(=O)c1ccccc1 (centres undefined)	none (no result: GIRK2 act)
COc1ccc(-c2csc(CN3CCN(C(=O)c4ccc(F)cc4F)CC3)n2)cc1	none (no result: GIRK2 act)
COc1cccc(-n2nnc3c(N4CCN(C(=O)c5cc(=O)c6ccccc6o5)CC4)ncnc32)c1	none (no result: GIRK2 act)
Nc1c(C(=O)NC2CCCC2)nnn1-c1ccc(F)cc1	none
CCOC(=O)c1c(SCc2ccccc2)nc(=O)[nH]c1C	AMPAR-TARP mod active
CCOC(=O)c1ccccc1NC(=O)CN1CCCN(Cc2ccccc2Cl)S1(=O)=O	AMPAR-TARP mod active
CCc1ccccc1NC(=O)Cn1c(=O)n(C2CC2)c(=O)c2nscc21	AMPAR-TARP mod active
O=C(NCc1cccs1)C(=O)NCC1CCN(C(=O)Oc2ccccc2)CC1	none
COc1ccc(S(=O)(=O)CCCC(=O)Nc2nc(-c3cc([N+](=O)[O-])cs3)cs2)cc1	AMPAR-TARP mod active
O=C(Nc1ccc(-c2ccc(N3CCOCC3)nn2)cc1)Nc1ccccc1F	none
CC(C)c1nnc(C2CCN(C(=O)c3ccc(Br)o3)CC2)o1	none
Cc1noc(C)c1S(=O)(=O)Nc1ccc(-c2ccc(=O)n(C)n2)cc1	none
CCOc1ccc(Cl)cc1S(=O)(=O)N1CCCC(C)C1 (centres undefined)	AMPAR-TARP mod active (no result: GIRK2 act)
CCOc1ccccc1NC(=O)C(=O)NCC1CCN(c2ncccn2)CC1	none
COc1cccc(C(CNC(=O)c2ccccc2Br)N2CCOCC2)c1 (centres undefined)	none
CCSc1ccc(CC(=O)Nc2nc(-c3ccc(OC)c(OC)c3)cs2)cc1	none (no result: GIRK2 act)
O=S(=O)(NCC#CCN1CCCCC1)c1ccc2ccccc2c1	AMPAR-TARP mod active (no result: GIRK2 act)
COc1ccccc1CNC(=O)CC1CCCCN1S(=O)(=O)c1ccc(Cl)cc1 (centres undefined)	none (no result: GIRK2 act)
CCN1CCN(C(=O)CCc2c(C)nn(-c3nc(C)c(C)c(=O)[nH]3)c2C)CC1	none
CCCN1C(=O)NC2(CCN(C(=O)C3CCCCC3)CC2)C1=O	none
CC(=O)C(C)n1c(-c2ccccc2)cn2c3c(=O)n(C)c(=O)n(C)c3nc12 (centres undefined)	none
COc1ccc(NC(=O)C(=O)NCC(c2cccs2)N(C)C)c(OC)c1 (centres undefined)	none
Cn1c(=O)[nH]c(=O)c2c1nc(N1CCOCC1)n2CC(=O)O	none
CC(=O)N1CCc2ccc(NC(=O)c3ccno3)cc21	AMPAR-TARP mod active
O=C(Nc1ccc(-c2ccc(N3CCOCC3)nn2)cc1)Nc1cccc(Cl)c1	AMPAR-TARP mod active

Source: PubChem BioAssay
